Test results taken from the supplement of paper PMC11482750.
± gives the standard deviation of the averaged measurements.

Experiments:
Assay in all cases: control-subtracted net OSN firing rate; higher = stronger neuronal activation
Conditions in all cases: odorant dilution (vol/vol): 1/100
allyl isothiocyanate = compound: C=CCN=C=S [allyl isothiocyanate]
Method in brief: (§1)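 Values are replicate means from single sensillum recordings of palp or antennal olfactory sensory neurons. Recordings used 1–5-day-old fed female flies, either Scaptomyza species or D. melanogaster wild-type, mutant or at1 empty-neuron lines carrying Or42a homologs, stimulated with 1 s pulses of odorant (1:100 vol/vol in mineral oil or dimethyl sulfoxide, 20 μl on filter paper) into 16 ml/min filtered air. Spikes in a 0.5 s window beginning 0.2 s after onset were background-subtracted, doubled and corrected for solvent.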

isobutyl isothiocyanate = compound: CC(C)CN=C=S [isobutyl isothiocyanate]
Method in brief: as §1

sec-butyl isothiocyanate = compound: CCC(C)N=C=S [sec-butyl isothiocyanate]
Method in brief: as §1

cinnamaldehyde = compound: O=C/C=C/c1ccccc1 [cinnamaldehyde]
Method in brief: as §1

phenethyl isothiocyanate = compound: S=C=NCCc1ccccc1 [phenethyl isothiocyanate]
Method in brief: as §1

butyl isothiocyanate = compound: CCCCN=C=S [butyl isothiocyanate]
Method in brief: as §1

Row | Target | control-subtracted net OSN firing rate (allyl isothiocyanate) | control-subtracted net OSN firing rate (isobutyl isothiocyanate) | control-subtracted net OSN firing rate (sec-butyl isothiocyanate) | control-subtracted net OSN firing rate (cinnamaldehyde) | control-subtracted net OSN firing rate (phenethyl isothiocyanate) | control-subtracted net OSN firing rate (butyl isothiocyanate)
1 | Canton-S (D. melanogaster) pb3a | 7.56 ± 4.9 spikes/s | 1.5 ± 6 spikes/s | 3.67 ± 8 spikes/s | 0 ± 8.4 spikes/s | 1.17 ± 5.8 spikes/s | 
2 | S. flava pb1a-like | 123 ± 14 spikes/s | 107 ± 32 spikes/s | 30.3 ± 26 spikes/s | 16.7 ± 17 spikes/s | -4 ± 3.8 spikes/s | 
3 | S. hsui pb2a-like | -2 ± 4.7 spikes/s | 2 ± 7.3 spikes/s | 2 ± 4.7 spikes/s | 2.67 ± 8.2 spikes/s | 0.333 ± 5 spikes/s | 
4 | S. montana pb2b-like | 2 ± 4.2 spikes/s | 3.67 ± 5.3 spikes/s | 4.33 ± 6.2 spikes/s | 6.67 ± 12 spikes/s | -4.33 ± 4.8 spikes/s | 
5 | S. flava pb3a-like | 6 ± 8.3 spikes/s | 4.67 ± 6.8 spikes/s | 0.333 ± 11 spikes/s | -2 ± 10 spikes/s | 3.33 ± 9.1 spikes/s | 
6 | S. hsui pb3a-like | 0 ± 12 spikes/s | -4.33 ± 7.9 spikes/s | -2 ± 10 spikes/s | 6.33 ± 9.9 spikes/s | -4.67 ± 13 spikes/s | 
7 | S. hsui pb1a-like | 124 ± 17 spikes/s | 10 ± 5.1 spikes/s | 8.67 ± 7.3 spikes/s | 12.7 ± 16 spikes/s | 3.67 ± 8.9 spikes/s | 
8 | S. pallida pb2a-like | 9 ± 9.5 spikes/s | 5.33 ± 6.4 spikes/s | 10.7 ± 9.5 spikes/s | 6.67 ± 4.8 spikes/s | 3.67 ± 4.6 spikes/s | 
9 | S. pallida pb3b-like | -5.67 ± 14 spikes/s | -4 ± 7.9 spikes/s | 5.33 ± 17 spikes/s | -6.67 ± 18 spikes/s | -5.67 ± 15 spikes/s | 
10 | Or67dGal4, UAS-Spal Or42a at1 | 201 ± 39 spikes/s | 42.2 ± 14 spikes/s | 22.8 ± 9.7 spikes/s |  |  | 
11 | Or67dGal4, UAS-Sfla Or42a3 at1 | 127 ± 27 spikes/s | 77.7 ± 25 spikes/s | 29.4 ± 17 spikes/s |  |  | 
12 | Canton-S (D. melanogaster) pb1a | 134 ± 36 spikes/s | 0.222 ± 8.7 spikes/s | 3.56 ± 4.9 spikes/s | 7.11 ± 7.2 spikes/s | 2 ± 9.3 spikes/s | 
13 | S. hsui pb1b-like | -15 ± 6.4 spikes/s | -3.33 ± 8.7 spikes/s | 4.33 ± 7.4 spikes/s | 6 ± 16 spikes/s | -3 ± 7.1 spikes/s | 
14 | Or67dGal4, UAS-Dmel Or42a at1 | 94.3 ± 58 spikes/s | 5.33 ± 7.7 spikes/s | 4.33 ± 11 spikes/s |  |  | 
15 | Or67dGal4, UAS-Sfla Or42a2 at1 | 39.7 ± 29 spikes/s | -2 ± 3.1 spikes/s | -1.71 ± 6.6 spikes/s |  |  | 
16 | S. montana pb3a-like | 9.67 ± 6.5 spikes/s | 5 ± 8.5 spikes/s | 1 ± 7.9 spikes/s | -2.67 ± 16 spikes/s | 2.33 ± 10 spikes/s | 
17 | S. pallida pb1b-like | -11 ± 11 spikes/s | -8.67 ± 14 spikes/s | -1 ± 13 spikes/s | 4.67 ± 8.6 spikes/s | -11 ± 11 spikes/s | 
18 | S. flava pb2a-like | -1.67 ± 6.9 spikes/s | 0.667 ± 5.8 spikes/s | 3 ± 7.8 spikes/s | 0 ± 6.2 spikes/s | -0.667 ± 5.8 spikes/s | 

Row | Target | control-subtracted net OSN firing rate (allyl isothiocyanate) | control-subtracted net OSN firing rate (isobutyl isothiocyanate) | control-subtracted net OSN firing rate (sec-butyl isothiocyanate) | control-subtracted net OSN firing rate (cinnamaldehyde) | control-subtracted net OSN firing rate (phenethyl isothiocyanate) | control-subtracted net OSN firing rate (butyl isothiocyanate)
19 | S. pallida pb3a-like | -6.33 ± 7 spikes/s | -5.67 ± 5.8 spikes/s | -5 ± 14 spikes/s | 1 ± 8.3 spikes/s | -4.33 ± 8.1 spikes/s | -3 ± 7.5 spikes/s
20 | S. montana pb1a-like | 126 ± 16 spikes/s | 110 ± 18 spikes/s | 48.3 ± 20 spikes/s | 17 ± 9 spikes/s | 4.67 ± 7.9 spikes/s | 
21 | Canton-S (D. melanogaster) pb3b | -3.33 ± 8.2 spikes/s | -1.5 ± 9.8 spikes/s | 1.33 ± 7 spikes/s | -1.67 ± 8.6 spikes/s | 0 ± 11 spikes/s | 
22 | S. montana pb1b-like | -19 ± 14 spikes/s | -18 ± 11 spikes/s | -8.33 ± 9.7 spikes/s | 4 ± 5.4 spikes/s | 3.67 ± 2.9 spikes/s | 
23 | S. hsui pb3b-like | -2.67 ± 4.5 spikes/s | -1.33 ± 3.9 spikes/s | -3 ± 1.7 spikes/s | 2.67 ± 15 spikes/s | -3 ± 5.8 spikes/s | 
24 | S. montana pb3b-like | 3 ± 7.9 spikes/s | -0.667 ± 7.8 spikes/s | 3.67 ± 6.9 spikes/s | -1.67 ± 8.2 spikes/s | -2.33 ± 8.7 spikes/s | 
25 | S. hsui pb2b-like | 0.667 ± 4.1 spikes/s | 7 ± 8.2 spikes/s | 5.33 ± 6.3 spikes/s | 11 ± 9.8 spikes/s | -0.333 ± 6 spikes/s | 
26 | S. flava pb1b-like | -21 ± 16 spikes/s | -26.3 ± 24 spikes/s | -2.33 ± 32 spikes/s | 1.33 ± 17 spikes/s | 3 ± 8.8 spikes/s | 
27 | Canton-S (D. melanogaster) pb1b | -8.93 ± 11 spikes/s | 1.33 ± 9.2 spikes/s | -0.667 ± 9.4 spikes/s | 2.67 ± 9.5 spikes/s | -4.44 ± 6.8 spikes/s | 
28 | S. pallida pb1a-like | 109 ± 21 spikes/s | 26 ± 12 spikes/s | 17.3 ± 13 spikes/s | 19.3 ± 13 spikes/s | 3 ± 4.3 spikes/s | 
29 | S. montana pb2a-like | 0.667 ± 4.1 spikes/s | 1.67 ± 4.5 spikes/s | 3 ± 10 spikes/s | 13.7 ± 10 spikes/s | 2.67 ± 4.3 spikes/s | 
30 | S. flava pb3b-like | 2 ± 14 spikes/s | -3.67 ± 24 spikes/s | -3.33 ± 16 spikes/s | 4.33 ± 16 spikes/s | 1.33 ± 4.3 spikes/s | 
31 | S. flava pb2b-like | -0.333 ± 12 spikes/s | -4.33 ± 14 spikes/s | -0.333 ± 6.4 spikes/s | -1.33 ± 7.1 spikes/s | 4 ± 15 spikes/s | 
32 | S. pallida pb2b-like | 2.33 ± 5.3 spikes/s | 6 ± 4 spikes/s | 8.33 ± 3.4 spikes/s | 8.33 ± 7.4 spikes/s | 4.33 ± 5.8 spikes/s | 
33 | Canton-S (D. melanogaster) pb2a | 1.69 ± 6.9 spikes/s | 1.43 ± 7.3 spikes/s | 5.43 ± 6.9 spikes/s | 4.29 ± 8.4 spikes/s | 0 ± 5 spikes/s | 
34 | Or67dGal4, UAS-Sfla Or42a4 at1 | 131 ± 22 spikes/s | 87 ± 27 spikes/s | 29.7 ± 21 spikes/s |  |  | 
35 | Canton-S (D. melanogaster) pb2b | -1.54 ± 9 spikes/s | -0.286 ± 8.4 spikes/s | 0.571 ± 8.4 spikes/s | 5.14 ± 12 spikes/s | -1.14 ± 8.4 spikes/s | 
